Reference: PubChem BioAssay (NCI)
This is part of a sample that, as a whole, favours compounds with a hit. Of some 79,000 tested, about 15% had one in any assay. Unmarked numbers belong to inactive results. Active and inactive are the calls of the source. Cut-off read from the data, not from the text of the source: active = growth inhibition above about 70%; inactive = the rest. Residues, ends and D or L forms follow the SMILES beside them. *: point of attachment. Fmoc = O=C(OCC1c2ccccc2-c2ccccc21)*; Boc = CC(C)(C)OC(=O)*

Assay: NCI Yeast Anticancer Drug Screen. Data for the wt1 strain (AID 149);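 note: 0% = growth of vehicle-treated wt1 cultures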
Conditions: S. cerevisiae wt1 strain (SPY 50644) growth inhibition; at 100.0 µM; stronger effect = higher value
In short: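 wt1 strain grown with compound or vehicle; inhibition taken from the growth difference.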

Structure (SMILES) | growth inhibition
CC(C)OP(=O)(OC(C)C)/C(Cl)=N/Nc1ccc([N+](=O)[O-])cc1 | 85% (active)
CCCCCCNCCCNc1c2cc(OC)ccc2nc2cccc([N+](=O)[O-])c12 | 96% (active)
CN(C)CCNCCCNc1c2ccccc2nc2cccc([N+](=O)[O-])c12 | 50%
O=[N+]([O-])c1ccc(/C=C\c2ccc3c(c2)OCO3)c([N+](=O)[O-])c1 | 35%
O=C1c2ccccc2N2OC3(N4CCCC4)CCCCC3C12c1ccccc1 (configuration not stated) | 98% (active)
CC(C)OC(=O)NNc1cc(Cl)ccc1Cl | 31%
Cc1oc2ccccc2c(=O)c1Cn1nnc2ccccc21 | 6%
CC1(C)OC(=O)C(=Cc2ccc([N+](=O)[O-])s2)C(=O)O1 | 35%
OC(Cc1cccc2ccccc12)CN1CCC(c2ccccc2)CC1 (configuration not stated) | 75% (active)
C1=CCN([B-](c2ccccc2)[C+]2CCCCC2)C=C1 | 98% (active)
CCCNC(=O)OCc1c(COC(=O)NCCC)c(-c2ccc(Cl)c(Cl)c2)n2c1CCC2 | 4%
CC1(C)CC(=O)C(C(=O)Nc2cccs2)=C(O)C1 | 99% (active)
O=C(NO)c1coc2ccccc2c1=O | 0%
COc1ccc(C(C)c2cc3c(cc2OCC(C)=O)OCO3)cc1 (configuration not stated) | 49%
CCS(=O)(=O)Nc1ccc(Nc2c3ccccc3nc3ccccc23)c(OC)c1 | 62%
CC1=NN(C(=O)c2ccccc2O)C(=O)/C1=C/c1ccco1 | 95% (active)
O=C1C=C(Br)C(=O)c2ccccc21 | 99% (active)
C[N+](C)([O-])CCCNc1c2ccccc2nc2cccc([N+](=O)[O-])c12 | 94% (active)
Cc1cccc2c(NCCCN(C)C)c3c([N+](=O)[O-])ccc(C)c3nc12 | 97% (active)
OC1(c2ccccc2)C2CC=CC2C1(c1ccccc1)c1ccccc1 (configuration not stated) | 21%
C[n+]1c(-c2ccc(/C=N/NC(=O)c3ccc(C(=O)N/N=C/c4ccc(-c5cn6ccccc6[n+]5C)cc4)cc3)cc2)cn2ccccc21 | 25%
CCN(CC)CCC(=O)Nc1ccc2sc3ccccc3c(=O)c2n1 | 8%
O=[N+]([O-])c1ccc2nc(=S)[nH]n2c1 | 41%
O=C(c1ccccc1)[C@H]1Nc2ccc(Cl)cc2[C@H]2OCCC[C@@H]12 | 88% (active)
COc1cc([N+](=O)[O-])c2ncccc2c1Br | -3%
O=S(=O)(c1cccc(C(F)(F)F)c1)N1c2ccccc2-n2cccc2C1c1cccnc1 (configuration not stated) | 89% (active)
CC(C)(C)OC(=O)NCCCCC(NC(=O)C(Cc1c[nH]c2ccccc12)NC(=O)OCC1c2ccccc2-c2ccccc21)C(=O)O (configuration not stated) (Fmoc-Trp-Lys(Boc)-OH; configuration not given here) | 50%
